These results are taken from PubChem BioAssay (Tox21).

Experiment [1] can be described thus: Nuclear factor erythroid 2-related factor 2/antioxidant responsive element (Nrf2/ARE) small molecule agonists: qHTS cell viability counter screen in human keratinocytes (AID 1919968; active = well fitted curve in the direction sought with a large enough effect in the repeat runs; an effect the other way counts as inactive or inconclusive; also: nearly all actives have a fitted effect of over 55% in size). The method, boiled down: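 Fluorescence read-out from CellTiter-Fluor after 1 h at 37 C. Wells held HaCaT-derived ARE-luciferase reporter cells (1,500/well) treated 23 h with DMSO-dissolved compounds. Run in the same wells as the luciferase agonist read.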
(In qHTS, concentration-response curves come from the screen itself.)

A short description of experiment [2]: Nuclear factor erythroid 2-related factor 2/antioxidant responsive element (Nrf2/ARE) small molecule agonists: luciferase reporter gene qHTS assay in human keratinocytes (AID 1919969). Also: nearly all actives have a fitted effect of over 35% in size. A general note: Reporter assays use an easily measured gene product as a stand-in for the process of interest.
The target of experiment [3] is Gonadotropin-releasing hormone receptor (Homo sapiens) (UniProt P30968). Briefly: Human gonadotropin-releasing hormone receptor (GnRHR) small molecule agonists, calcium flux assay in GnRHR-HEK293 cells (AID 1920063). Also: nearly all actives have a fitted effect of over 35% in size. The essentials: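 Calcium-dye fluorescence, Ex/Em=480/540, recorded every 1 sec over 3 min after compound addition to GnRHR-HEK293 cells. Cells had been seeded 18 hours earlier and dye-loaded for 1 hour at 37 C. Fifteen concentrations, triplicates.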
Gonadotropin-releasing hormone receptor (Homo sapiens), sequence (P30968 whole entry, looked up): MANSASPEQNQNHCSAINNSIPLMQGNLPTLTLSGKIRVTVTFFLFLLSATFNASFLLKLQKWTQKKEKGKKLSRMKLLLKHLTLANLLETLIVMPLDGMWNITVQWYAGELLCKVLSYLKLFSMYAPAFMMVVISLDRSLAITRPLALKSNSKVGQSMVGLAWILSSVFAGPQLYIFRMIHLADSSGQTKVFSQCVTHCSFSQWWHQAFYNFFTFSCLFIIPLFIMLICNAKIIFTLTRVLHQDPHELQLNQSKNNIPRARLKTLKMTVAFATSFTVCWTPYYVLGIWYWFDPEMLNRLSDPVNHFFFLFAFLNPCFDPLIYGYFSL
A general note: Calcium assays in cells follow changes in intracellular calcium, usually with a dye or a luminescent sensor.

Experiment [4] has as its target KiSS-1 receptor (Homo sapiens) (UniProt Q969F8). The experiment is described as follows: Human kisspeptin (KISS1R) small molecule agonists, calcium flux assay in KISS1R-HEK293 cells (AID 1920064; active = well fitted curve in the direction sought with a large enough effect in the repeat runs; an effect the other way counts as inactive or inconclusive). The essentials:
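Calcium flux read-out: kinetic fluorescence at Ex/Em=480/540, 1 s intervals over 3 min, after pin-tool compound addition to dye-loaded KISS1R-HEK293 cells. Fifteen concentrations, triplicates.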

Experiment [5] can be described thus: G protein-coupled receptor (GPCR) small molecule agonists, calcium flux assay: HEK293 wild type cell line counter screen (AID 1920065). The method, boiled down:
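Agonist mode; 18 h seeding at 37 C, 1 h dye load at 37 C; compounds pinned from DMSO, ATP as positive control; kinetic fluorescence 480/540 nm, 3 min, 1 s reads; 15 concentrations, triplicate.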

The nature of experiment [6]: p53 small molecule agonists, cell-based qHTS assay with human liver microsomes: qHTS cell viability counter screen (AID 1963579). Also: nearly all actives have a fitted effect of over 45% in size. The essentials: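 Seed p53RE-bla cells at 4,000 per well; incubate 5 h at 37 C; add compound, human liver microsomes and NADPH; incubate 16 h at 37 C; add CellTiter-Glo; after 30 min at room temperature, read luminescence.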
The nature of experiment [7]: p53 small molecule agonists, cell-based qHTS assay with rat liver microsomes: qHTS cell viability counter screen (AID 1963580). Also: nearly all actives have a fitted effect of over 45% in size. The method, boiled down: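 Cytotoxicity counter screen: intracellular ATP read by CellTiter-Glo luminescence in the p53 reporter wells. HCT-116 p53RE-bla cells were treated for 16 h at 37 C alongside rat liver microsomes and NADPH, each 0.5 mg/mL final.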

Experiment [8] can be described thus: p53 small molecule agonists, cell-based qHTS assay: qHTS cell viability counter screen (AID 1963581). Also: nearly all actives have a fitted effect of over 45% in size. The essentials: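 Cytotoxicity read-out: ATP-based luminescence (CellTiter-Glo, 30 min RT) measured in the same wells as the p53 reporter assay, HCT-116 p53RE-bla cells, 16 h compound exposure at 37 C.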
Experiment [9] addresses 5-hydroxytryptamine receptor 2A (Homo sapiens) (UniProt P28223). Briefly: 5-hydroxytryptamine receptor 2A (HTR2A) small molecule antagonists, cell-based qHTS assay (AID 1963586). Also: nearly all actives have a fitted effect of over 45% in size. Also: potency is read from the fitted curve at half-maximal effect. The method, boiled down: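 CHO cells stably expressing human HTR2A were plated for 18 h at 37 C, then loaded with calcium dye for 1 h. Compounds were preincubated 5 min at room temperature before DOI (4 nM solution) was added. Kinetic fluorescence was read for 3 min.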

Experiment [10] shares this target. The experiment is described as follows: 5-hydroxytryptamine receptor 2A (HTR2A) small molecule agonists, cell-based qHTS assay (AID 1963587). Also: nearly all actives have a fitted effect of over 30% in size. Also: potency is read from the fitted curve at half-maximal effect. The essentials:
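Kinetic calcium-flux fluorescence (2 min, 1 sec intervals) after compound addition in agonist mode. HTR2A-CHO cells were cultured 18 h, then dye-loaded 1 h at 37 C.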

In experiment [11] the target is Muscarinic acetylcholine receptor M1 (Homo sapiens) (UniProt P11229). Briefly: Cholinergic receptor muscarinic 1 (CHRM1) small molecule antagonists, cell-based qHTS assay (AID 1963588). Also: nearly all actives have a fitted effect of over 40% in size. The method, boiled down:
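Compounds were tested at 15 concentrations in three independent runs. Dye-loaded CHRM1-CHO cells were exposed 5 min at room temperature before stimulation by acetylcholine added at 50nM. Intracellular calcium was read kinetically on FDSS for 3 min.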

For experiment [12] the target is unchanged. Briefly: Cholinergic receptor muscarinic 1 (CHRM1) small molecule agonists, cell-based qHTS assay (AID 1963589). Also: nearly all actives have a fitted effect of over 35% in size. The essentials:
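Calcium flux read-out: kinetic fluorescence at 1 sec intervals after pin-tool compound addition to dye-loaded CHRM1-CHO cells (human M1). Agonist mode; 15 concentrations tested in triplicate independent runs.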

Experiment [13] can be described thus: cAMP Responsive Elements (CRE) small molecule agonists, cell-based qHTS assay (AID 1963590). The essentials: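 Beta-lactamase reporter readout: LiveBLAzer B/G FRET substrate, 2 h at room temperature, added after 3 h compound treatment of CRE-bla HEK 293T cells at 37 C/5% CO2.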
Experiment [14] is described as follows: cAMP Responsive Elements (CRE) small molecule antagonists, cell-based qHTS assay (AID 1963591; active = well fitted inhibition curve with a large enough effect in the signal ratio in the repeat runs, not every such curve was filed as active; the % refers to the signal ratio). The essentials: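 HEK293T CRE-bla; 18 h preincubation; compound pin-transfer; NKH477 0.25 uM final, 3 h, 37 C; LiveBLAzer FRET substrate 2 h RT.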
The target in experiment [15] is Beta-2 adrenergic receptor (Homo sapiens) (UniProt P07550). The experiment is described as follows: Adrenergic beta2 receptor (ADRB2) small molecule antagonists, cell-based qHTS assay (AID 1963592). Also: series mostly up to about 92 µM; nearly all actives have a fitted effect of over 50% in size. The method, boiled down:
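Assay format: CHO-ADRB2 cells, 18-20hr seeding at 37C/5% CO2, then compound plus 1nM isoproterenol agonist mix for 0.5hr RT. Homogeneous time-resolved fluorescence cAMP detection after 1hr, expressed as 665/615 nm ratio.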

Experiment [16] shares this target. The experiment is described as follows: Adrenergic beta2 receptor (ADRB2) small molecule agonists, cell-based qHTS assay (AID 1963593). Also: potency is read from the fitted curve at half-maximal effect.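 As to activation: CHO cells stably overexpressing human ADRB2.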 The essentials:
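CHO cells stably over-expressing ADRB2 were plated overnight at 37C, then dosed with compounds plus a stimulation mix containing 100uM IBMX and 25uM Ro-20-1724 for 0.5hr at room temperature. cAMP was measured by HTRF competition, 1hr.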

In experiment [17] the target is D(2) dopamine receptor (Homo sapiens) (UniProt P14416). Briefly: Dopamine D2 receptor (DRD2) small molecule agonists, cell-based qHTS assay (AID 1963594). Also: nearly all actives have a fitted effect of over 35% in size. The essentials:
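cAMP accumulation in DRD2-HEK293 cells measured by HTRF after 1 h detection; compounds added 10 min before NKH477 (200nM […]) forskolin-analogue stimulation, 30 min at room temperature, with Ro20-1724 present at 0.1 mM final.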

For experiment [18] the target is unchanged. Briefly: Dopamine D2 receptor (DRD2) small molecule antagonists, cell-based qHTS assay (AID 1963595; active = well fitted inhibition curve with a large enough effect in the signal ratio in the repeat runs, with a control signal flat; the % refers to the signal ratio). The essentials:
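Readout: HTRF cAMP, cAMP-d2 competing with cellular cAMP for anti-cAMP cryptate, read after 1 h. Cells: DRD2-HEK293. Conditions: 0.1 mM Ro20-1724, 12 nM quinpirole, 200 nM NKH477, 30 min RT.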

Experiment [19] is described as follows: p53 small molecule agonists, cell-based qHTS assay (AID 1963582; active = well fitted activation curve with a large enough effect in the signal ratio in the repeat runs, not every such curve was filed as active; the % refers to the signal ratio). The method, boiled down:
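Fluorescence intensity read-out of a beta-lactamase reporter under a p53 response element. Cells were exposed to DMSO-dissolved compounds for 16 h at 37 C, then developed with FRET substrate for 2 h at RT.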

SMILES strings stand for the structures. Unmarked numbers belong to inactive results. Inconclusive results are not listed. Active and inactive are the calls of the source. Unless noted, calls follow the shape of the full dose curve.

Muscarinic acetylcholine receptor M1 (Homo sapiens), sequence (P11229 whole entry, looked up): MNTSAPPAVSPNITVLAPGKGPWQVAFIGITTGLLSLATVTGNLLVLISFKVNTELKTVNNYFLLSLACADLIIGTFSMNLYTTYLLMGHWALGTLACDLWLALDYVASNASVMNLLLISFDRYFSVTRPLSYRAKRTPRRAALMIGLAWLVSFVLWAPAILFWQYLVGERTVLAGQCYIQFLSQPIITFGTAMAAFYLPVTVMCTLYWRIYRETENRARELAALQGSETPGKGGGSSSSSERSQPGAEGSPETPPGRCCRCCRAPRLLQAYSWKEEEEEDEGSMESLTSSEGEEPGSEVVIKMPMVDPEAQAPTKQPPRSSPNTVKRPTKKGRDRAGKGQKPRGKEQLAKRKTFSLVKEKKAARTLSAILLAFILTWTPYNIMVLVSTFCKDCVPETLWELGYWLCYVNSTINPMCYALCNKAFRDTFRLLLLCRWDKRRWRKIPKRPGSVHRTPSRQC
KiSS-1 receptor (Homo sapiens), sequence (Q969F8 whole entry, looked up): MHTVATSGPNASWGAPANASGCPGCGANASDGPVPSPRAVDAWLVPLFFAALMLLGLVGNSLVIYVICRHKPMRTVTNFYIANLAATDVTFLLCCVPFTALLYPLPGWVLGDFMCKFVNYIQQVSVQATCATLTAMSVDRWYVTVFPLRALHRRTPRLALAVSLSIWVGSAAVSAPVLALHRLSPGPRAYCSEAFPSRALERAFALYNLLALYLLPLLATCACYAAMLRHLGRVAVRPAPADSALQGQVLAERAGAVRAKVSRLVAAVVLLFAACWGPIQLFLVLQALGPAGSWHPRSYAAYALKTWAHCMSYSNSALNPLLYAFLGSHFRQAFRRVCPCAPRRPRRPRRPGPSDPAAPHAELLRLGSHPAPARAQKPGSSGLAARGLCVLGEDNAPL
Beta-2 adrenergic receptor (Homo sapiens), sequence (P07550 whole entry, looked up): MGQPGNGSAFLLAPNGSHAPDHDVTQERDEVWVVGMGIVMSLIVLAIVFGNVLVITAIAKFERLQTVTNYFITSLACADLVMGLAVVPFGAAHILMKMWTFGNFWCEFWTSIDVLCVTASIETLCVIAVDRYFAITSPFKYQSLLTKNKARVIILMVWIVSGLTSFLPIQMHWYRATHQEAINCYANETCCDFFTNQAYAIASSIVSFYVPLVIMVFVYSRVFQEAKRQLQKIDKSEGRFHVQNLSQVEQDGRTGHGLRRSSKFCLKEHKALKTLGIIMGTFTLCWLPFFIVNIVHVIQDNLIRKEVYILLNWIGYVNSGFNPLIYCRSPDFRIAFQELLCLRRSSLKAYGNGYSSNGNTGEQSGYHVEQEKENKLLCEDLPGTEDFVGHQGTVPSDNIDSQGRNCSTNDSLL
5-hydroxytryptamine receptor 2A (Homo sapiens), sequence (P28223 whole entry, looked up): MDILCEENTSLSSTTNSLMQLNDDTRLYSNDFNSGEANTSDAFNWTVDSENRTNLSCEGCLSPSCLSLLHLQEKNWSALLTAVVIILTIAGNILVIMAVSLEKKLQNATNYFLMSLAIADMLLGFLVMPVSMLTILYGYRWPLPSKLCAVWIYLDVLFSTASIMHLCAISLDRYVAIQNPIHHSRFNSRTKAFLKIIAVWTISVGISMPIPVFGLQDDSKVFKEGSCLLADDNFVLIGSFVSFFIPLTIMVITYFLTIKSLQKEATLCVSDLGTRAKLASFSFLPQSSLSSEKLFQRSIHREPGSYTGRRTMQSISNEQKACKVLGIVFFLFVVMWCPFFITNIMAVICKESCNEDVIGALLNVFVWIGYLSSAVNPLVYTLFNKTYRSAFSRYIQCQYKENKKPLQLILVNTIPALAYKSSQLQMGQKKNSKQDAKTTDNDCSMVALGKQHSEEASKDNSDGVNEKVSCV
D(2) dopamine receptor (Homo sapiens), sequence (P14416 whole entry, looked up): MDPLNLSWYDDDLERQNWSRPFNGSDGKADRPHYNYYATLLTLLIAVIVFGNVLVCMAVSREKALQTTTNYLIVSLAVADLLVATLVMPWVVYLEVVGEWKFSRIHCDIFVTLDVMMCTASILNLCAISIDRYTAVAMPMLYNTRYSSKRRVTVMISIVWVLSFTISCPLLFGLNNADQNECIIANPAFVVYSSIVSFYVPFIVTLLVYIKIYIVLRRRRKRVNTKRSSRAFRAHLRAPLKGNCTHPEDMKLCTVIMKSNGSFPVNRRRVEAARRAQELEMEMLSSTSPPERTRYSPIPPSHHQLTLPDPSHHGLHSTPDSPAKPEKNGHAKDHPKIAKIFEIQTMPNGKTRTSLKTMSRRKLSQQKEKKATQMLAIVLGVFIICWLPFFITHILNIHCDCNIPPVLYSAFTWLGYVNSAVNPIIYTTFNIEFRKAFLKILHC

Consider `O=S(=O)(Cl)c1ccccc1`, for which the Potency result in experiment [1], in experiment [2], in [3], in experiment [4], in [5] and in experiment [6] was “inactive” each time. In addition, the Potency entry in experiment [7], in experiment [8], in experiment [9], in [10], in experiment [11] and in experiment [12] was “inactive” in each case. Besides, the Potency entry in experiment [13], in experiment [14], in [15], in [16], in experiment [17] and in experiment [18] was “inactive” in each case.
`ClCc1ccccc1Cl`: the Potency result in experiment [1], in experiment [2], in [3], in experiment [4], in [5] and in experiment [6] was “inactive” in each case. In addition, the Potency entry in experiment [7], in [8], in experiment [9], in [10], in experiment [11] and in [12] was “inactive” throughout. In addition, the Potency result in [13], in experiment [14], in experiment [15], in experiment [16], in experiment [17] and in experiment [18] was “inactive” each time.
For `COC(=O)/C=C(\C)OP(=O)(OC)OC`, the Potency entry in experiment [1], in experiment [2], in experiment [3], in [4], in [5] and in experiment [6] was “inactive” in each case. Besides, the Potency entry in [7], in experiment [8], in [19], in experiment [9], in experiment [10] and in experiment [11] was “inactive” in each case. Moreover, the Potency entry in experiment [12], in experiment [13], in experiment [15], in [17] and in experiment [18] was “inactive” throughout. Moreover, the Potency in experiment [16] is 17200 nM (active).
Regarding `COP(=S)(OC)Oc1ccc(S(N)(=O)=O)cc1`, the Potency result in [1], in experiment [2], in experiment [3], in experiment [4], in experiment [5] and in experiment [6] was “inactive” each time. Also, the Potency entry in experiment [7], in experiment [8], in experiment [19], in experiment [9], in experiment [10] and in experiment [11] was “inactive” in each case. The Potency entry in [12], in [13], in [14], in experiment [15], in [17] and in experiment [18] was “inactive” in each case.
Consider `COc1cc(C[C@@H](C)N)c(OC)cc1C`, for which the Potency result in experiment [1], in [2], in [3], in [4], in experiment [5] and in [6] was “inactive” in each case. Further, the Potency entry in [7], in [8], in experiment [11], in experiment [12], in [13] and in experiment [14] was “inactive” in each case. Also, in experiment [18], the Potency entry is “inactive”. The Potency is 1.3 nM (active) in experiment [9] and 10.5 nM (active) in experiment [10].
Consider `O=C(O)C(Br)(Br)Br`, for which the Potency entry in experiment [1], in experiment [2], in [3], in experiment [4], in [5] and in experiment [6] was “inactive” in each case. Moreover, the Potency result in experiment [7], in experiment [8], in [9], in [10], in experiment [11] and in experiment [12] was “inactive” in each case. In addition, the Potency entry in [13], in experiment [14], in experiment [15], in experiment [16], in [17] and in [18] was “inactive” throughout.
